# Laboratory results taken from PubChem BioAssay (NCATS).
# Where “and” joins values, the source holds several entries; their conditions need not be identical. Identical values can stand only once. Results filed as inconclusive are left out. A number with no mark means an inactive call. Calls of active or inactive are those of the source. Calls follow the shape of the dose curve; as a rule, active = well fitted cell-killing curve with a large enough effect; inconclusive = small, poorly fitted or top-dose-only effect; inactive = flat fitted curve, though single readings scatter.
# Assay: qHTS of pediatric cancer cell lines to identify multiple opportunities for drug repurposing: Primary screen for BT-12 cells (AID 1347101); also: nearly all actives have a fitted effect of over 25% in size
# Details: BT-12 viability, CellTiter-Glo luminescence, 48 h; series mostly up to 57.3 µM; activity change, negative = cytotoxic: at the top concentration
# Excerpt: Drug repurposing or repositioning has been offered as a strategy for drug development in oncology programs. This approach has special potential for childhood cancers and other rare or orphan diseases, where the expected return on new drug development has been a disincentive to pharmaceuticals.
# In this project we exploit the poly-pharmacology of drugs to discover new indications via phenotypic screening of a panel of 19 well-characterized cell lines derived from solid tumors seen in children and adolescents. The goal is to identify approved drugs with previously unrecognized anticancer properties that has the potential to reveal new mechanisms and biological processes involved in carcinogenesis or drug resistance. We employed a titration-based paradigm (quantitative high-throughput screening or qHTS), where all compounds were tested at multiple concentrations for their effect on cell viability. Concentration-response curves (CRCs) were derived directly from the primary screen, and both potency and efficacy values were used to identify compounds with robust bioactivity profiles. We screened the NIH Chemical Genomics Center (NCGC) Pharmaceutical Collection (NPC) and Mechanism Interrogation Plate (MIPE) small molecule collections of approved and investigational compounds against these cell lines; and measured metabolically active cells after 48 hours of compound treatment as a proxy for cell viability.
# Assay Submitter: Nathalia J. Martinez, National Center for Advancing Translational Sciences, National Institutes of Health, Rockville, MD, USA; email: natalia.martinez@nih.gov
# [1] Shen, M et al. Quantitative high-throughput phenotypic screening of pediatric cancer cell lines identifies multiple opportunities for drug repurposing. Oncotarget 2017 Dec 19;9(4):4758-4772. PMID 29435139.
# The cells were obtained from University of North Carolina (UNC), Pediatric Preclinical Testing Program (PPT), and Coriell Institute (CI).
# qHTS cell viability assay:
# Cells were assayed in growth media at a density of 500-1,000 cells/well. Five microliters of cells were dispensed into 1,536-well, white, solid-bottom, TC-treated plates (Greiner Bio One) using a multidrop dispenser and incubated at 37 degrees C, 5% CO2, under a humidified atmosphere for 5 hours. Twenty-three nanoliters of compounds and controls (neutral control DMSO or positive control bortezomib at final concentration of 2.3 µM) were subsequently transferred by Kalypsys pintool. For primary screens, the MIPE collection was tested at 11-point dilutions (final concentrations range from 0.78 nM to 46 µM) and the NPC collection at 8-point dilutions (final concentrations range from 0.59 nM to 46 µM). Compounds tested in follow-up screens were assayed at 11-point dilutions. Cells were incubated for 48 hours, followed by addition of 3 µL of CellTiter-Glo (Promega). After a 15 min incubation at room temperature, samples were analyzed for luminescence intensity using a ViewLux High-throughput CCD imager equipped with clear filters.
# Potency is read from the fitted curve at half-maximal effect.
SMILES,Potency,"activity change, negative = cytotoxic"
CCN(CC)C(=S)SSC(=S)N(CC)CC,15.3 nM (active) and 72.7 nM (active) and 174 nM (active),
Cc1ncc([N+](=O)[O-])n1CC(C)O (stereo not given),inactive,
COc1c2occc2cc2ccc(=O)oc12,inactive,
Cc1nc(-c2ccc(OCC(C)C)c(C#N)c2)sc1C(=O)O,inactive,
Cc1cc(=O)oc2cc(O)ccc12,inactive,
CNC[C@@H](O)[C@@H](O)[C@H](O)[C@H](O)CO,,17.5%
Oc1ccc(OCc2ccccc2)cc1,inactive,
CCOc1cc(CC(=O)N[C@@H](CC(C)C)c2ccccc2N2CCCCC2)ccc1C(=O)O,,3.82%
CCCc1cc(=O)[nH]c(=S)[nH]1,inactive,
Clc1ccc(C(Cn2ccnc2)OCc2ccc(Sc3ccccc3)cc2)c(Cl)c1 (stereo not given),,7.77%
C[C@]12CCC(=O)C=C1CC[C@@H]1[C@H]2[C@@H](O)C[C@@]2(C)[C@H]1CC[C@]2(O)C(=O)CO,,11.8%
O=C(OC1C[C@H]2CC[C@@H](C1)[N+]21CCCC1)C(O)(c1ccccc1)c1ccccc1 (stereo not given in full),,-2.78%
c1ccc2[nH]c(-c3cscn3)nc2c1,inactive,
O=c1c(O)c(-c2ccc(O)cc2O)oc2cc(O)cc(O)c12,,-2.99%
Cc1nccn1CC1CCc2c(c3ccccc3n2C)C1=O (stereo not given),inactive,
CC1=C(C(=O)O)N2C(=O)[C@@H](NC(=O)[C@H](N)C3=CCC=CC3)[C@H]2SC1,inactive,
O=C(CCc1ccc(O)cc1)c1c(O)cc(O)cc1O,1.22 µM (active),
Cc1cc(C2CCCCC2)n(O)c(=O)c1,6.92 µM (active) and 17.2 µM (active),
Cn1c(NCCN(CCO)CCCc2ccc([N+](=O)[O-])cc2)cc(=O)n(C)c1=O,,0.477%
O=C(NCCO[N+](=O)[O-])c1cccnc1,inactive,

SMILES,Potency,"activity change, negative = cytotoxic"
COc1c(O)cc2c(c1O)[C@@H]1O[C@H](CO)[C@@H](O)[C@H](O)[C@H]1OC2=O,,-10.6%
C=CCc1cc(OC)c(O)c(C(=O)NCCO)c1,inactive,
CCOC(=O)C1=C[C@@H](OC(CC)CC)[C@H](NC(C)=O)[C@@H](N)C1,,6.08%
COCCCN1CCC(NC(=O)c2cc(Cl)c(N)c3c2OCC3)CC1,,7.34%
Cc1c(C(=O)NN2CCCCC2)nn(-c2ccc(Cl)cc2Cl)c1-c1ccc(Cl)cc1,4.85 µM (active),
O=C(O)CCNC(=O)c1ccc(N=Nc2ccc(O)c(C(=O)O)c2)cc1,inactive,
O=C(NOCC1CC1)c1ccc(F)c(F)c1Nc1ccc(I)cc1Cl,27.6 µM (active) and 24.3 µM (active),
O=P(O)(O)C(O)(Cn1ccnc1)P(=O)(O)O,,8.62% [at 20.1 µM]
Cc1ccc(C(=O)c2cc(O)c(O)c([N+](=O)[O-])c2)cc1,,3.08%
COc1ccc(C2(C#N)CCC(C(=O)O)CC2)cc1OC1CCCC1 (stereo not given),,15%
O=C(O)c1cn(-c2ccc(F)cc2)c2cc(N3CCNCC3)c(F)cc2c1=O,,-1.21% [at 20.1 µM]
Nc1cc(C(Cl)=C(Cl)Cl)c(S(N)(=O)=O)cc1S(N)(=O)=O,inactive,
CC1Cc2ccccc2N1NC(=O)c1ccc(Cl)c(S(N)(=O)=O)c1 (stereo not given),inactive,
CC[C@]1(O)C[C@H]2CN(CCc3c([nH]c4ccccc34)[C@@](C(=O)OC)(c3cc4c(cc3OC)N(C=O)[C@H]3[C@@](O)(C(=O)OC)[C@H](OC(C)=O)[C@]5(CC)C=CCN6CC[C@]43[C@@H]65)C2)C1,15.3 nM (active) and 19.5 nM (active),
CCN(CC)CCOc1ccc(Cc2ccccc2)cc1,,-5.27%
O=C(CS(=O)Cc1ccco1)NCC=CCOc1cc(CN2CCCCC2)ccn1 (stereo not given),,13.1%
Cc1c(OCC(F)(F)F)ccnc1CS(=O)c1nc2ccccc2[nH]1 (stereo not given),,-10.5%
Cc1cccc(-c2[nH]ncc2-c2ccc3ncccc3n2)n1,,-18.5%
C[C@@H](N)C1CCC(C(=O)Nc2ccncc2)CC1 (stereo not given in full),,10.8%
CC1(C)CCC(C)(C)c2cc(NC(=O)c3ccc(C(=O)O)cc3)ccc21,inactive,
